The text below walks through data of the supplement of paper PMC6897291.

Test [1] has as its system RIVA. Put plainly: growth inhibition by drug alone (1 - RLU/untreated control) (fraction); higher = stronger inhibition. The following applies: 177Lu-lilotomab satetraxetan 0 ug/ml. Put shortly: (§1)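 RIVA or U-2932 cells, untreated or pretreated 18 h with a radiolabelled anti-CD37 antibody conjugate (~600 MBq/mg; 0.5 µg/ml RIVA, 1 µg/ml U-2932), were washed and seeded at 3,000 cells/well on plates pre-printed with the Selleck Cambridge Cancer Compound library. Doses were 10/100 nM (RIVA) or 10/1,000 nM (U-2932). RealTime-Glo luminescence was read daily from day 3 after 1 h at 37°C. Growth inhibition is 1 − RLU/mean of 48 untreated no-drug wells per plate.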

In test [2] the test system is U-2932. Put plainly: growth inhibition by drug plus 177Lu-lilotomab satetraxetan (1 - RLU/untreated control) (fraction); higher = stronger inhibition. The following applies: 177Lu-lilotomab satetraxetan 1 ug/ml. Put shortly: as §1
Test [3] deals with RIVA. The description is as above. The following applies: 177Lu-lilotomab satetraxetan 0.5 ug/ml. Put shortly: as §1
Test [4] has as its system U-2932. Put plainly: growth inhibition by drug alone (1 - RLU/untreated control) (fraction); higher = stronger inhibition. The following applies: 177Lu-lilotomab satetraxetan 0 ug/ml. Put shortly: as §1

Structures can show the parent of a compound that is named as a salt.

As to `CCCC(=O)[O-].[Na+]` [Sodium butyrate], the “growth inhibition by drug alone” value is -0.23 in the test on RIVA [1] (10 nM, time (day): 3); -0.252 with RIVA [1] (10 nM, time (day): 4); -0.304 in the test on RIVA [1] (10 nM, time (day): 5); -0.546 in the test on RIVA [1] (10 nM, time (day): 6); -0.245 in the test on RIVA [1] (100 nM, time (day): 3); -0.343 in the test with RIVA [1] (100 nM, time (day): 4). In addition, the “growth inhibition by drug alone” value was -0.3 in the test with RIVA [1] (100 nM, time (day): 5) and -0.374 in the test on RIVA [1] (100 nM, time (day): 6). Further, the “growth inhibition by drug plus 177Lu-lilotomab satetraxetan” value in the test with U-2932 [2] (10 nM, time (day): 3) was -0.0586; in the test with U-2932 [2] (10 nM, time (day): 4), -0.0574; in the test on U-2932 [2] (10 nM, time (day): 5), -0.0479; in the test on U-2932 [2] (10 nM, time (day): 6), -0.015; with U-2932 [2] (1000 nM, time (day): 3) it was -0.0238; in the test on U-2932 [2] (1000 nM, time (day): 4) it was 0.0387. Besides, the “growth inhibition by drug plus 177Lu-lilotomab satetraxetan” value in the test with U-2932 [2] (1000 nM, time (day): 5) is 0.0442; with U-2932 [2] (1000 nM, time (day): 6) it was 0.139; in the test on RIVA [3] (10 nM, time (day): 3), 0.36; in the test on RIVA [3] (10 nM, time (day): 4), 0.484; in the test on RIVA [3] (10 nM, time (day): 5), 0.502; in the test on RIVA [3] (10 nM, time (day): 6) it was 0.51. Also, the “growth inhibition by drug plus 177Lu-lilotomab satetraxetan” value in the test on RIVA [3] (100 nM, time (day): 3) amounted to 0.431; in the test on RIVA [3] (100 nM, time (day): 4), 0.486; in the test with RIVA [3] (100 nM, time (day): 5) it was 0.506; in the test with RIVA [3] (100 nM, time (day): 6), 0.493.
Consider `O=C(c1ccc(OCCN2CCCCC2)cc1)c1c(-c2ccc(O)cc2)sc2cc(O)ccc12` [Evista (Raloxifene Hydrochloride)], for which the “growth inhibition by drug alone” value in the test with RIVA [1] (10 nM, time (day): 3) was 0.0573; with RIVA [1] (10 nM, time (day): 4), -0.0405; with RIVA [1] (10 nM, time (day): 5), -0.151; with RIVA [1] (10 nM, time (day): 6), -0.472; with RIVA [1] (100 nM, time (day): 3), -0.0542; in the test with RIVA [1] (100 nM, time (day): 4), -0.0819. In addition, the “growth inhibition by drug alone” value in the test with RIVA [1] (100 nM, time (day): 5) is -0.167; with RIVA [1] (100 nM, time (day): 6), -0.432. The “growth inhibition by drug plus 177Lu-lilotomab satetraxetan” value is -0.0103 with U-2932 [2] (10 nM, time (day): 3); 0.0219 in the test on U-2932 [2] (10 nM, time (day): 4); 0.0239 with U-2932 [2] (10 nM, time (day): 5); 0.0818 in the test with U-2932 [2] (10 nM, time (day): 6); -0.103 with U-2932 [2] (1000 nM, time (day): 3); 0.0136 in the test on U-2932 [2] (1000 nM, time (day): 4). The “growth inhibition by drug plus 177Lu-lilotomab satetraxetan” value with U-2932 [2] (1000 nM, time (day): 5) was -0.0473; with U-2932 [2] (1000 nM, time (day): 6) it was -0.104; with RIVA [3] (10 nM, time (day): 3), 0.368; with RIVA [3] (10 nM, time (day): 4), 0.48; in the test with RIVA [3] (10 nM, time (day): 5), 0.511; in the test on RIVA [3] (10 nM, time (day): 6), 0.525. Besides, the “growth inhibition by drug plus 177Lu-lilotomab satetraxetan” value in the test with RIVA [3] (100 nM, time (day): 3) was found to be 0.425; with RIVA [3] (100 nM, time (day): 4), 0.482; in the test on RIVA [3] (100 nM, time (day): 5), 0.477; in the test with RIVA [3] (100 nM, time (day): 6), 0.447.
With `COc1cc(C(=O)NC(=S)Nc2cccc(NC(=O)c3ccccc3)c2)cc(OC)c1OC`, the “growth inhibition by drug alone” value with U-2932 [4] (10 nM, time (day): 3) is 0.147; in the test on U-2932 [4] (10 nM, time (day): 4), 0.139; in the test on U-2932 [4] (10 nM, time (day): 5), 0.0192; in the test with U-2932 [4] (10 nM, time (day): 6), -0.0981; in the test with U-2932 [4] (1000 nM, time (day): 3), 0.0988; with U-2932 [4] (1000 nM, time (day): 4), 0.139. The “growth inhibition by drug alone” value in the test with U-2932 [4] (1000 nM, time (day): 5) was 0.108; in the test with U-2932 [4] (1000 nM, time (day): 6), 0.0418; with RIVA [1] (10 nM, time (day): 3) it was 0.0482; with RIVA [1] (10 nM, time (day): 4), 0.0356; with RIVA [1] (10 nM, time (day): 5), 0.0061; with RIVA [1] (10 nM, time (day): 6), -0.153. In addition, the “growth inhibition by drug alone” value in the test on RIVA [1] (100 nM, time (day): 3) was 0.0949; in the test with RIVA [1] (100 nM, time (day): 4), 0.0458; in the test on RIVA [1] (100 nM, time (day): 5) it was 0.00408; with RIVA [1] (100 nM, time (day): 6) it was -0.0801. The “growth inhibition by drug plus 177Lu-lilotomab satetraxetan” value is 0.0383 in the test with U-2932 [2] (10 nM, time (day): 3); 0.0678 in the test on U-2932 [2] (10 nM, time (day): 4); 0.111 in the test with U-2932 [2] (10 nM, time (day): 5); 0.148 in the test on U-2932 [2] (10 nM, time (day): 6); -0.0454 in the test with U-2932 [2] (1000 nM, time (day): 3); 0.0986 with U-2932 [2] (1000 nM, time (day): 4). The “growth inhibition by drug plus 177Lu-lilotomab satetraxetan” value worked out at 0.0849 with U-2932 [2] (1000 nM, time (day): 5) and 0.125 with U-2932 [2] (1000 nM, time (day): 6).
With `Cc1ccc(Nc2nccc(N(C)c3ccc4c(C)n(C)nc4c3)n2)cc1S(N)(=O)=O` [Pazopanib], the “growth inhibition by drug alone” value is 0.0671 in the test on U-2932 [4] (10 nM, time (day): 3); 0.059 in the test on U-2932 [4] (10 nM, time (day): 4); 0.0169 in the test on U-2932 [4] (10 nM, time (day): 5); -0.0275 with U-2932 [4] (10 nM, time (day): 6); 0.0873 with U-2932 [4] (1000 nM, time (day): 3); 0.113 in the test with U-2932 [4] (1000 nM, time (day): 4). For the same molecule, the “growth inhibition by drug alone” value with U-2932 [4] (1000 nM, time (day): 5) was 0.0564; in the test with U-2932 [4] (1000 nM, time (day): 6), -0.194; in the test on RIVA [1] (10 nM, time (day): 3) it was 0.149; with RIVA [1] (10 nM, time (day): 4), 0.0444; in the test on RIVA [1] (10 nM, time (day): 5), -0.0206; in the test with RIVA [1] (10 nM, time (day): 6), -0.258. Also, the “growth inhibition by drug alone” value was 0.117 in the test on RIVA [1] (100 nM, time (day): 3); 0.0561 in the test with RIVA [1] (100 nM, time (day): 4); 0.0246 in the test with RIVA [1] (100 nM, time (day): 5); -0.0758 with RIVA [1] (100 nM, time (day): 6). In addition, the “growth inhibition by drug plus 177Lu-lilotomab satetraxetan” value in the test with U-2932 [2] (10 nM, time (day): 3) is 0.0594; in the test on U-2932 [2] (10 nM, time (day): 4), 0.0779; in the test with U-2932 [2] (10 nM, time (day): 5) it was 0.0787; in the test with U-2932 [2] (10 nM, time (day): 6), 0.118; with U-2932 [2] (1000 nM, time (day): 3), -0.00732; in the test on U-2932 [2] (1000 nM, time (day): 4), 0.0799. For the same molecule, the “growth inhibition by drug plus 177Lu-lilotomab satetraxetan” value with U-2932 [2] (1000 nM, time (day): 5) turned out to be 0.0706; in the test on U-2932 [2] (1000 nM, time (day): 6), 0.00785.
